From PubChem BioAssay (NCI) come the findings set out here.

Molecules are shown by their SMILES. This is part of a sample that, as a whole, favours compounds with a hit. Of some 83,000 tested, about 20% had one in any assay.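 A percent growth of 40 corresponds to 60% growth inhibition; 0 means no net growth; -100 means all cells died. Active threshold: below 10.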 Values without a mark were called inactive. Activity calls are given as the source filed them.

Some test systems named below: NCI-H23 lung; NCI-H226 lung; NCI-H322M lung; HOP-62 NSCLC; NCI-H460 lung; HOP-92 NSCLC; NCI-H522 lung; A549/ATCC NSCLC; 786-0 renal; COLO 205 colon.
What all share (assay): NCI-60 one-dose screen, 48 h (100 = growth as untreated, 0 = no growth, -100 = all killed)
Common to all, as to settings: 10 µM unless noted

Take `C/C(=N\NC(=S)Nc1ccc(Br)cc1)c1cc2ccccc2oc1=O`: the growth with NCI-H23 lung is 34.1%; in the assay on NCI-H226 lung it was -17.8% (active); in the assay on NCI-H322M lung it was 37.4%; in the assay with HOP-62 NSCLC, 30.5%; with NCI-H460 lung, 3.8% (active); in the assay with HOP-92 NSCLC, 29.1%. The growth is -14.4% (active) in the assay on NCI-H522 lung, 27.3% with A549/ATCC NSCLC, 5.25% (active) in the assay on 786-0 renal and 71.1% in the assay on COLO 205 colon.
With `COc1cc2cc(Oc3ccc(NC(=O)Nc4cc(C(F)(F)F)cc(C(F)(F)F)c4)cc3)c(C)nc2cc1OCCN(C)C`, the growth is 104% in the assay on NCI-H23 lung; 98.6% in the assay on NCI-H226 lung; 109% in the assay with NCI-H322M lung; 101% in the assay with HOP-62 NSCLC; 107% in the assay with NCI-H460 lung; 127% in the assay on HOP-92 NSCLC. For the same compound, the growth was 102% in the assay with NCI-H522 lung, 104% with A549/ATCC NSCLC, 106% in the assay on 786-0 renal and 115% with COLO 205 colon.
Take `O=C1c2c(c3c4cccnc4[nH]c3c3ccc4ccccc4c23)C(=O)N1CCN1CCNCC1`: the growth was 81.6% with NCI-H23 lung; 89.4% with NCI-H226 lung; 88% in the assay on NCI-H322M lung; 63.6% with HOP-62 NSCLC; 32.6% in the assay with NCI-H460 lung; 85.3% with HOP-92 NSCLC. For the same compound, the growth in the assay on NCI-H522 lung is 81.8%; in the assay on A549/ATCC NSCLC it was 44%; in the assay on 786-0 renal, 52.7%; with COLO 205 colon, 81.9%.
As to `COc1ccc(Cn2cc3c(c2-c2ccccc2)CCCc2cnoc2-3)cc1[N+](=O)[O-]`, the growth with NCI-H23 lung is 74.8%; with NCI-H226 lung, 66.6%; in the assay on NCI-H322M lung, 96.2%; in the assay with HOP-62 NSCLC, 68.6%; with NCI-H460 lung it was 56.4%; with HOP-92 NSCLC it was 62.7%. The growth in the assay with NCI-H522 lung is 58.2%; in the assay on A549/ATCC NSCLC it was 66.7%; with 786-0 renal, 87.6%; with COLO 205 colon, 46.8%.
With `COc1ccc(-c2nc3cc(Cl)c(Cl)cc3n2CC(=O)N=Nc2c(O)[nH]c3ccc(Br)cc23)cc1`, the growth in the assay with NCI-H23 lung was -21.5% (active); in the assay with NCI-H226 lung, -16.2% (active); in the assay with NCI-H322M lung, 41%; in the assay with HOP-62 NSCLC, -50.2% (active); with NCI-H460 lung, -42.5% (active); with HOP-92 NSCLC, -34% (active). For the same compound, the growth is 14% in the assay with NCI-H522 lung, -28.9% (active) in the assay on A549/ATCC NSCLC, -17.3% (active) in the assay on 786-0 renal and -37.9% (active) with COLO 205 colon.
Consider `Cc1ccc(-c2nnc3sc(C4=Cc5ccccc5OC=C4)nn23)cc1`, for which the growth was 96.4% in the assay on NCI-H23 lung; 96.4% in the assay on NCI-H226 lung; 100% with NCI-H322M lung; 121% with HOP-62 NSCLC; 101% with NCI-H460 lung; -34.7% (active) in the assay on HOP-92 NSCLC. Besides, the growth is 91% with NCI-H522 lung, 92.3% with A549/ATCC NSCLC, 95% in the assay with 786-0 renal and 120% in the assay on COLO 205 colon.
Turning to `O=C(Nc1ccc(-c2nc(-c3cccc(O)c3)c(-c3ccnc(Br)c3)[nH]2)cc1)c1ccccc1`, the growth in the assay on NCI-H23 lung is 10.5%; in the assay with NCI-H226 lung, 51.4%; with NCI-H322M lung it was 37.3%; with HOP-62 NSCLC it was 2.99% (active); in the assay with NCI-H460 lung, 11.1%; in the assay with HOP-92 NSCLC it was 6.58% (active). In addition, the growth in the assay with NCI-H522 lung is 11.3%; with A549/ATCC NSCLC it was 25.9%; with 786-0 renal, -10.2% (active); in the assay with COLO 205 colon, 21%.
For `CN1CCN(c2nc(-c3cnc4ccccc4n3)cc3ccccc23)CC1`, the growth in the assay on NCI-H23 lung is 90.9%; in the assay on NCI-H226 lung it was 99.9%; in the assay on NCI-H322M lung it was 96.7%; with HOP-62 NSCLC, 95.9%; in the assay with NCI-H460 lung it was 41.3%; in the assay with HOP-92 NSCLC, 17.3%. The growth in the assay with NCI-H522 lung was 86.9%; with A549/ATCC NSCLC it was 75.9%; in the assay with 786-0 renal, 56.4%; in the assay with COLO 205 colon, -65.2% (active).
Turning to `COCCOc1ccc(-c2csc(NC(C)=O)n2)cc1NS(=O)(=O)c1cccc2c(N(C)C)cccc12`, the growth in the assay on NCI-H23 lung is 104%; with NCI-H226 lung, 84.9%; in the assay with NCI-H322M lung it was 92.6%; in the assay with HOP-62 NSCLC it was 102%; in the assay on NCI-H460 lung, 100%; in the assay with HOP-92 NSCLC, 58.6%. Moreover, the growth in the assay on NCI-H522 lung was 85.2%; in the assay on A549/ATCC NSCLC, 98.3%; in the assay on 786-0 renal, 95.8%; with COLO 205 colon, 94.5%.
On to `COc1ccc(/C=N\NC(=O)c2ccc3nc(-c4ccc(Br)cc4)[nH]c3c2)cc1`, for which the growth with NCI-H23 lung was 24.5%; with NCI-H226 lung it was 64.3%; in the assay with NCI-H322M lung, 66.2%; in the assay with HOP-62 NSCLC, 4.06% (active); with NCI-H460 lung it was -47.7% (active); with HOP-92 NSCLC, -2.97% (active). Besides, the growth was 74.6% in the assay on NCI-H522 lung, 23.8% in the assay with A549/ATCC NSCLC, 12.8% in the assay on 786-0 renal and 18.4% with COLO 205 colon.
`CC1OC(O[C@@H]2C(O)C(CO)OC(O[C@H]3COC(O[C@H]4CC[C@]5(C)[C@H]6CC[C@]78OC[C@@]9(CC[C@](C)(C=O)C[C@H]97)[C@H](O)C[C@@]8(C)[C@]6(C)CC[C@H]5C4(C)C)[C@@H](OC4OC(CO)[C@@H](O)[C@@H](O)[C@@H]4O)[C@@H]3O)[C@H]2OC2OC[C@@H](O)[C@@H](O)[C@@H]2O)[C@@H](O)[C@@H](O)[C@H]1O` (stereo not given in full): the growth with NCI-H23 lung was -15.2% (active); with NCI-H226 lung, -47.5% (active); in the assay with NCI-H322M lung, -35.3% (active); in the assay with HOP-62 NSCLC, -74.6% (active); in the assay on NCI-H460 lung, 74.1%; in the assay on HOP-92 NSCLC, 15.5%. For the same compound, the growth with NCI-H522 lung is -55.4% (active); in the assay with A549/ATCC NSCLC, -63.3% (active); in the assay with 786-0 renal it was -53% (active); with COLO 205 colon it was -37.7% (active).
Consider `Cc1ccccc1NC1CC(=O)N(c2ccc(Cl)cc2Cl)C1=O` (stereo not given), for which the growth was 102% with NCI-H23 lung; 108% with NCI-H226 lung; 99% in the assay on NCI-H322M lung; 103% with HOP-62 NSCLC; 104% in the assay with NCI-H460 lung; 78% with HOP-92 NSCLC. The growth was 95.7% in the assay with NCI-H522 lung, 99.8% in the assay on A549/ATCC NSCLC, 94.2% with 786-0 renal and 120% in the assay with COLO 205 colon.
